Experimental data reported in publication PMC7862700, “An all-to-all approach to the identification of sequence-specific readers for epigenetic DNA modifications on cytosine”.

Experiments:
Experiment in all cases: DAPPL (digital affinity profiling via proximity ligation, sequencing); 10 mM Tris-HCl pH 7.5, 50 mM NaCl, 1 mM DTT, 4% glycerol, room temperature, 30 min; GST-TFs on glutathione beads, 16-mer random dsDNA library, 0.1% formaldehyde crosslink after washing; high values mean tight binding
FEV = molecular target: T1, FEV (Homo sapiens, UniProt Q99581 1-238); conditions: protein: recombinant; tags: N-terminal GST; dsDNA, one strand shown
T1 sequence: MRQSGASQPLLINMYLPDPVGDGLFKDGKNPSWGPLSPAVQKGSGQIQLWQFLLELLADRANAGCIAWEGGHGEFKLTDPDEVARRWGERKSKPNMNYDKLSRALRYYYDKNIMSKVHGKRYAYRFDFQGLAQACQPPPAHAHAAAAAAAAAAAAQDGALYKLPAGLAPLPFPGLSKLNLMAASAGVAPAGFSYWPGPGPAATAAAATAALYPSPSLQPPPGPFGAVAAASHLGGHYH
Method in brief: (§1)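 Binding signal is each hexamer's read frequency for a factor divided by its frequency in the tag-only sample. The factors were GST-fused human transcription factors from yeast, captured on glutathione beads, DNA-barcoded and pooled with that sample. Pools were incubated with 200 nmole of a random double-stranded 16-mer DNA library in Tris/NaCl/DTT/glycerol buffer at room temperature for 30 min, then washed, crosslinked with 0.1% formaldehyde, proximity-ligated with BsaI/T4 ligase (1 h, 37 °C), PCR-amplified and sequenced on an Illumina NextSeq500.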

ETV5 = ETV5 (Homo sapiens, UniProt P41161 1-510); conditions: protein: recombinant; tags: N-terminal GST; dsDNA, one strand shown
Sequence of ETV5 (P41161 whole entry): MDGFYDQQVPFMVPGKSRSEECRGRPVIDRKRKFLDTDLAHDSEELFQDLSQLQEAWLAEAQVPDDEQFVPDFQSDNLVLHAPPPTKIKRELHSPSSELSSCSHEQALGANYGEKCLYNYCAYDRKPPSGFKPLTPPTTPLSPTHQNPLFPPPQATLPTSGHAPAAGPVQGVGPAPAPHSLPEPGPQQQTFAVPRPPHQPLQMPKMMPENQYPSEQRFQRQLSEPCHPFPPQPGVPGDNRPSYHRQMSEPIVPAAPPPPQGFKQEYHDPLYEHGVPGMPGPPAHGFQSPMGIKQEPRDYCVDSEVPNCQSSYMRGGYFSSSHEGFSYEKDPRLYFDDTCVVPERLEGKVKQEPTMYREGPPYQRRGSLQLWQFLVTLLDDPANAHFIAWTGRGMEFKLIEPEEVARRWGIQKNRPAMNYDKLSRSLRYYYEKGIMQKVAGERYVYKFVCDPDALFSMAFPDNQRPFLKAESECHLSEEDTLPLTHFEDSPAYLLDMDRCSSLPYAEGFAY
Method in brief: as §1

HSF1 = HSF1 (Homo sapiens, UniProt Q00613 1-529); conditions: protein: recombinant; tags: N-terminal GST; chain copies: 3; dsDNA, one strand shown
Sequence of HSF1 (Q00613 whole entry): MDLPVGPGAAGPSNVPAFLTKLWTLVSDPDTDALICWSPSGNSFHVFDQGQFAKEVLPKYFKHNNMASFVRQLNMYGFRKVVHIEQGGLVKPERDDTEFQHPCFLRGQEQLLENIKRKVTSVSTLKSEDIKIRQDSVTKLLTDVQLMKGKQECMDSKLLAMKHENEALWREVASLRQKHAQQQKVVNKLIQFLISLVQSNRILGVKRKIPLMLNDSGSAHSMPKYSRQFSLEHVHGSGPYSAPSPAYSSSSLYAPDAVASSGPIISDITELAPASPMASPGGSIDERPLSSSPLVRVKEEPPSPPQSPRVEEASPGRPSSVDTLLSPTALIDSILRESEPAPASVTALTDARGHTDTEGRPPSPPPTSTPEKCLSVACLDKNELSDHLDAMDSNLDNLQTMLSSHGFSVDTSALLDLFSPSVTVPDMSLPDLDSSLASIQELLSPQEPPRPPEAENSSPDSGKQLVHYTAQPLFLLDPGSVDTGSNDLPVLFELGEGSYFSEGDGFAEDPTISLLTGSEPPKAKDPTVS
Method in brief: as §1

SPIC = molecular target: T2, SPIC (Homo sapiens, UniProt Q8N5J4 1-248); conditions: protein: recombinant; tags: N-terminal GST; dsDNA, one strand shown
T2 sequence: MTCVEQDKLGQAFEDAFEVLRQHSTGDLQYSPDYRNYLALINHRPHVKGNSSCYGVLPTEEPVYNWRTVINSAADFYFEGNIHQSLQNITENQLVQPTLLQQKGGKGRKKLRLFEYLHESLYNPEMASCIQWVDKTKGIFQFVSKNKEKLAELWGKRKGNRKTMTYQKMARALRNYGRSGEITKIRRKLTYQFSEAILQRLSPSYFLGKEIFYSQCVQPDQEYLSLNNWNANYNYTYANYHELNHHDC
Method in brief: as §1

ELF4 = ELF4 (Homo sapiens, UniProt Q99607 1-663); conditions: protein: recombinant; tags: N-terminal GST; dsDNA, one strand shown
Sequence of ELF4 (Q99607 whole entry): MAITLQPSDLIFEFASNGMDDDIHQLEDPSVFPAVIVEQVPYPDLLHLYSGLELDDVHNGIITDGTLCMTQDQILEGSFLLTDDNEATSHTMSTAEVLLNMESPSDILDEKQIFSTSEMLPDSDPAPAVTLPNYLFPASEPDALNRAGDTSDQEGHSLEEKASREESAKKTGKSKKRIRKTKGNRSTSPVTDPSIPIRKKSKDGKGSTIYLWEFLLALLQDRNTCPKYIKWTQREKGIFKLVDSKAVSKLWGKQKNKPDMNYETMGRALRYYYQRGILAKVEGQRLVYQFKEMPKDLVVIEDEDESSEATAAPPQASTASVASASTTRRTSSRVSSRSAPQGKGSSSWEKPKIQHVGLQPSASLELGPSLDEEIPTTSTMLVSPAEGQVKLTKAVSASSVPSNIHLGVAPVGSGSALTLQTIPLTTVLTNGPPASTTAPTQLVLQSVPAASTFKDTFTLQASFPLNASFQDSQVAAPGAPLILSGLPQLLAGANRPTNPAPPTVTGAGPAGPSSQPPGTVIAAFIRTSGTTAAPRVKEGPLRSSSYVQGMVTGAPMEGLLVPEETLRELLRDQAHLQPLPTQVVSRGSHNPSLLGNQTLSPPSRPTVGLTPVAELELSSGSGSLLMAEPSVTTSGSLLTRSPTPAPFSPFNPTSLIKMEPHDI
Method in brief: as §1

ELK4 = molecular target: T3, ELK4 (Homo sapiens, UniProt P28324-2 1-405); conditions: protein: recombinant; tags: N-terminal GST; dsDNA, one strand shown
T3 sequence: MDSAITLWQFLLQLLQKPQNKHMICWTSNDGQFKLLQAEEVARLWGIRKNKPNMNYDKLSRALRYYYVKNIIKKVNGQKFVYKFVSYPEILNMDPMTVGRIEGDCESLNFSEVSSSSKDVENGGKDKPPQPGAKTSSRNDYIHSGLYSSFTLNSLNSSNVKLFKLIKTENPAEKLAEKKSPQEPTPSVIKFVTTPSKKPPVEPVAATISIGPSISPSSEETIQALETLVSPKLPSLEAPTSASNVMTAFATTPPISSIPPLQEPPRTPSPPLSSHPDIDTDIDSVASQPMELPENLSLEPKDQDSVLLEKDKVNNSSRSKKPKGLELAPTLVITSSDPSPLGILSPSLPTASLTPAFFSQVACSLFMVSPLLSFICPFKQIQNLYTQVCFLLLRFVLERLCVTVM
Method in brief: as §1

ETV2 = molecular target: T4, ETV2 (Homo sapiens, UniProt O00321 1-342); conditions: protein: recombinant; tags: N-terminal GST; dsDNA, one strand shown
T4 sequence: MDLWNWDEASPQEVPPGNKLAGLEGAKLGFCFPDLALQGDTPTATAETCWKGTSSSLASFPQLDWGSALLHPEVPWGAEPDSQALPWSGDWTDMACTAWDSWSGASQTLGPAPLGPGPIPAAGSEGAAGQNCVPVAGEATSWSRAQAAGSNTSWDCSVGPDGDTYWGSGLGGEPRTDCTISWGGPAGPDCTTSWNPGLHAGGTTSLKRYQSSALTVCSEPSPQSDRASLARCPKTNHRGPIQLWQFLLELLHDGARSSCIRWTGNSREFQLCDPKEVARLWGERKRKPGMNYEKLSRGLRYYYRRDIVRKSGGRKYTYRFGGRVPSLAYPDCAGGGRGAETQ
Method in brief: as §1

ELF3 = molecular target: T5, ELF3 (Homo sapiens, UniProt P78545 1-371); conditions: protein: recombinant; tags: N-terminal GST; dsDNA, one strand shown
T5 sequence: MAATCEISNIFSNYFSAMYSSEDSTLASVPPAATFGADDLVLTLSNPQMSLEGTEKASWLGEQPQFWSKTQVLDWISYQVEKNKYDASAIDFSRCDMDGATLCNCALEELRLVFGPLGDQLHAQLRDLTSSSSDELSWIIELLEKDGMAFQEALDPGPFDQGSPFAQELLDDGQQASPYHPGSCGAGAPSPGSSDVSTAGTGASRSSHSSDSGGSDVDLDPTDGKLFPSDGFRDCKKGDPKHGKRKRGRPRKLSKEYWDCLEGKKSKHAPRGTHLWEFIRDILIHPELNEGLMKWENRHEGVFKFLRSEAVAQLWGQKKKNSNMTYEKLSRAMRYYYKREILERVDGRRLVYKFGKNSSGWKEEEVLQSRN
Method in brief: as §1

CRX = CRX (Homo sapiens, UniProt O43186 1-299); conditions: protein: recombinant; tags: N-terminal GST; dsDNA, one strand shown
Sequence of CRX (O43186 whole entry): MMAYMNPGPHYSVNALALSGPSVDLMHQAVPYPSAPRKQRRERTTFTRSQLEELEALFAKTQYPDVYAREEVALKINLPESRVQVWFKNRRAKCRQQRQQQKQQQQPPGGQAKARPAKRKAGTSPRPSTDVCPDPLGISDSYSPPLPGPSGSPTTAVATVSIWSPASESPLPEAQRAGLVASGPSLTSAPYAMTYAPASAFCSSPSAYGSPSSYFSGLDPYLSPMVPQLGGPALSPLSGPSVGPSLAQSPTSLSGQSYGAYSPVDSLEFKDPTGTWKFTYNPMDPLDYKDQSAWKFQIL
Method in brief: as §1

ETV1 = ETV1 (Homo sapiens, UniProt P50549 1-477); conditions: protein: recombinant; tags: N-terminal GST; dsDNA, one strand shown
Sequence of ETV1 (P50549 whole entry): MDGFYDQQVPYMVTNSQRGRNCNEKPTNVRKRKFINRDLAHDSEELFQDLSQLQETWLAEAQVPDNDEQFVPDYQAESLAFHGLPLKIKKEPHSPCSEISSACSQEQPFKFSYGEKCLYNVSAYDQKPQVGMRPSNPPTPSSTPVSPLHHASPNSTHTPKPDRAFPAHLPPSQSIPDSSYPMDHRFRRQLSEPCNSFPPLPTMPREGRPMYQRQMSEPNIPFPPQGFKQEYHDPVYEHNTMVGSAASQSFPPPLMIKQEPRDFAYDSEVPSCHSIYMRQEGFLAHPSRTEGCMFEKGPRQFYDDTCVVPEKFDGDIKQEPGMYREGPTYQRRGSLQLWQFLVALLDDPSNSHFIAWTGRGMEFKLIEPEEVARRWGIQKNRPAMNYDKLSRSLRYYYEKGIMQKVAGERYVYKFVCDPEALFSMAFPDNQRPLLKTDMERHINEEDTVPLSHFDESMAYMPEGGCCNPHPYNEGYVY
Method in brief: as §1

Sequence: CCTCGC
- binding signal (FEV): 1.37 fold enrichment (6-mer frequency, TF over GST control)
- binding signal (ETV5): 1.51 fold enrichment (6-mer frequency, TF over GST control)
- binding signal (HSF1): 1.36 fold enrichment (6-mer frequency, TF over GST control)
- binding signal (SPIC): 1.46 fold enrichment (6-mer frequency, TF over GST control)
- binding signal (ELF4): 1.6 fold enrichment (6-mer frequency, TF over GST control)
- binding signal (ELK4): 1.62 fold enrichment (6-mer frequency, TF over GST control)
- binding signal (ETV2): 1.6 fold enrichment (6-mer frequency, TF over GST control)
- binding signal (ELF3): 1.56 fold enrichment (6-mer frequency, TF over GST control)
- binding signal (CRX): 1.16 fold enrichment (6-mer frequency, TF over GST control)
- binding signal (ETV1): 1.54 fold enrichment (6-mer frequency, TF over GST control)
